The list is not random: actives were taken first. Their share in the collection is about 1.7%.
Vif inh: inhibitors of HIV Vif; inhibition, % at 7.49 µM; actives 0.35% (n = 340,000); HEK293T cells, Vif self-association by quenched fluorescence, imaging, 24 h; in the data active = inhibition above about 50%, passing the limit was not always enough; inconclusive = no clear call, values can overlap the other calls; inactive = below about 31%
H9c2 protect: modulators protecting cardiomyocytes from myocardial damage; H9c2 cardiomyocytes, H2O2 injury protection, ATPLite, 2 h; actives 0.63% (n = 360,000); protection from H2O2 cell death, % at 20 µM;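 active = compounds giving at least 50% protection of heart cells from peroxide-induced death in the single-dose screen, raw or plate-pattern-corrected value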;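 note: 0% = DMSO wells with peroxide and 100% = DMSO wells without peroxide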
aDG glyco up: alpha-DG glycosylation activation; actives 0.22% (n = 360,000); AID 624168; activation, % at 10 µM; Pro5-aDG cells, alpha-DG glycosylation AlphaScreen (IIH6); 0% Pro5, 100% B10-LARGE cell signal;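 active = activation of at least 8% versus controls, or a plate z-score of at least 8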;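 note: Pro5 are CHO cells carrying HIG-tagged alpha-DG that lacks glycosylation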
ARNT-TACC3 inh: disrupts binding between human ARNT and TACC3 | AID 623870 | actives 0.66% (n = 390,000) | AlphaScreen His-ARNT PAS-B/GST-TACC3 binding, luminescence; TACC3 fragment carries E629A point mutation | Q9Y6A5 | inhibition, % at 9.99 µM;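 active = mean inhibition of replicates at least 50% and at least half of replicates each reaching 50%; inconclusive = half or more replicates reach 50% but mean below 50%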;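 note: 0% = complete ARNT plus TACC3 wells and 100% = ARNT alone without TACC3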
N-glyco inh: blocks N-linked glycosylation in D54 reporter cells; D54 ERlucT glycosylation luciferase reporter, 24 h; percent of 100 nM tunicamycin response; reporter increase, % at 12.5 µM; actives 0.23% (n = 360,000);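 active = mean luciferase reporter signal, scaled so untreated is 0 and the glycosylation-blocking control 100, at or above a set limit in every replicate; inconclusive = mean reaches the limit but not every replicate does; inactive = mean below the limit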;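 note: luciferase carries N-glycosylation sites so blocking glycosylation raises the light; 0% = median of neutral control wells and 100% = median of 100 nM tunicamycin wells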
Numbers without * were called inactive; u = inconclusive; x = not tested or not shown; ! = not active in a repeat.

SMILES | Vif inh | H9c2 protect | aDG glyco up | ARNT-TACC3 inh | N-glyco inh
O=C(COc1cccc2c1CCNC2=O)Nc1cccc(F)c1 | -8 | 74* | 0 | 9 | -1
CCCCCCOc1ccc(/C(C)=N/NC2=NCCN2)cc1 | -3 | -22 | 0 | 17 | -8
COc1cccc(C(=O)COc2cccc(NC(=O)c3cccc([N+](=O)[O-])c3)c2)c1 | -16 | 35 | 0 | 4 | -4
CNC[C@@H]1Oc2c(NS(=O)(=O)c3ccccc3)cccc2C(=O)N([C@@H](C)CO)C[C@H]1C | x | x | x | 6 | x
COc1ccc(S(=O)(=O)N(C)C[C@@H]2Oc3ccc(NC(=O)CCCCCC(=O)Nc4ccccc4N)cc3CC(=O)N([C@H](C)CO)C[C@@H]2C)cc1 | x | x | x | -6 | x
N#CCCn1c(SCC(=O)c2c[nH]c3ccccc23)nc2ccccc21 | -1 | 51* | 0 | -4 | 0
CN(C)c1ccc(N=Cc2cccn2C)cc1 | 5 | -19 | 0 | 60* | -17
COc1ccc2[nH]c(=O)c(-c3nnn(-c4ccc(F)cc4)n3)cc2c1 | 1 | 56* | 0 | x | -2
CCN(CC)C(=O)c1cccc(C)c1 | 1 | -3 | 0 | -4 | 1
CCC(=O)Nc1ccc2c(c1)C(=O)N(C)C[C@@H](OC)[C@@H](C)CN(Cc1cccc(F)c1)[C@@H](C)CO2 | x | x | x | -12 | x
COc1cccc(-c2nn3c(-c4cc(C)[nH]n4)nnc3s2)c1 | x | 11 | 0 | 7 | x
Cc1cc(C(=O)NNC(=S)NC(=O)/C=C/c2ccccc2Cl)n[nH]1 | 0 | 17 | 0 | 62* | -4
CCOC(=O)c1c(C)oc2c1c(C=NCc1ccccn1)c(O)c1ccccc12 | -14 | -5 | 1 | 48* | 6
COc1ccc(-c2cc(=O)n(-c3nc4ccccc4[nH]3)[nH]2)cc1 | -5 | 34 | 0 | 47* | u
COc1ccc(N/C=C/C(=O)c2cc(OC)c(OC)c(OC)c2)cc1 | -2 | 0 | 0 | 7 | 38*
Cc1ccc(C(=O)Nc2cccc(C(F)(F)F)c2)cc1NC(=O)c1csc(-c2ccncc2)n1 | -13 | 55*! | 0 | 17 | -10
O=C(N[C@H]1C=C[C@H](CC(=O)N2CCCCC2)O[C@H]1CO)c1ccc2c(c1)OCO2 | x | x | x | -4 | x
O=C(COC(=O)COc1ccccc1)Nc1ncc([N+](=O)[O-])s1 | -2 | 3 | 0 | x | 1
CCC(CC)C(=O)NCCc1ccc(S(N)(=O)=O)cc1 | 68* | 6 | 0 | -10 | 2
CCCc1nnc2n1N=C(c1ccc(OC)c(OC)c1)CS2 | 57* | 21 | 0 | 6 | 4
O=C(N/N=C/c1ccc([N+](=O)[O-])s1)C(O)c1ccccc1 (configuration not stated) | -1 | -16 | 11* | 5 | -7
O=C(CSc1nc2ccccc2c(=O)[nH]1)Nc1cccc([N+](=O)[O-])c1 | -4 | 53* | 0 | -3 | 0
O=C(C[C@H]1C[C@@H]2c3cc(NC(=O)CC4CC4)ccc3O[C@@H]2[C@@H](CO)O1)NCc1ccccc1 | x | x | x | -4 | x
Cc1cc2c(cc1S(=O)(=O)N1CCN(c3ccccc3F)CC1)OCC(=O)N2 | -8 | -3 | 0 | 15* | 0
COc1ccccc1NC(=O)c1cc2c(CO)cnc(C)c2oc1=Nc1ccc(OC)c(OC)c1 | 32 | 21 | 0 | -5 | -8
SMILES | Vif inh | H9c2 protect | aDG glyco up | ARNT-TACC3 inh | N-glyco inh
COc1cc(/C=N/NC(=O)c2ccc(COc3cc(C)ccc3C(C)C)cc2)cc(OC)c1O | -4 | 26 | 2 | -2 | 3
Cc1ccc(-c2nc(Nc3cccc(O)c3)c3ccccc3n2)cc1 | 8 | 14 | 0 | -12 | 3
COc1ccc(NC(=O)N(C)[C@H]2C[C@H]3c4[nH]c5ccc(-c6ccc(OC)cc6)cc5c4CCN3C[C@H]2[C@H](C)O)cc1 | x | -1 | 0 | x | -4
CCN1C(=O)NC(c2ccccc2)C1=O (configuration not stated) | 81* | 6 | 0 | x | 1
O=C(CCCCC(=O)NN=Cc1ccccc1O)NN=Cc1ccccc1O | -4 | 60* | 1 | -2 | -2
C[C@@H]1CCCCO[C@@H](CN(C)Cc2ccccc2)[C@H](C)CN([C@@H](C)CO)C(=O)c2cc(NS(=O)(=O)c3cn(C)cn3)ccc2O1 | x | x | x | -33 | x
CC(=O)N1CCCCN2[C@H](C1)[C@H](c1ccc(-c3ccc(C)cc3)cc1)[C@@H]2CO | x | x | x | -2 | x
CN(C)CC(=O)N[C@@H]1CC[C@H](CCn2cc(CN(C)C)nn2)O[C@@H]1CO | x | x | x | -29 | x
Oc1cccc(Nc2c3ccccc3nc3ccccc23)c1 | -2 | -15 | 1 | 8 | 62*
C[C@@H]1CN([C@@H](C)CO)S(=O)(=O)c2ccc(C3=CCCCC3)cc2O[C@H]1CN(C)Cc1cncnc1 | x | x | x | 10 | x
O=C(C[C@@H]1CC[C@H]2[C@@H](COC[C@H](O)CN2S(=O)(=O)c2cccc(Cl)c2)O1)Nc1ccc(-c2ccccc2)cc1 | x | x | x | 16 | x
Fc1c(F)c(-n2nnc3ccccc32)c(F)c(F)c1Cl | 60* | -5 | 0 | -1 | -2
O=C(CSc1nc2nn(-c3ccccc3)c(=O)c-2c2n1CCCCC2)c1ccc(O)c(O)c1 | 0 | 100* | 0 | 5 | 1
COc1cccc2c(SCC(=O)N/N=C/c3ccc(O)c(O)c3)cc(C)nc12 | -7 | 67* | 0 | -7 | -6
COc1ccccc1Nc1nc(N)nc(CN2CCCCCC2)n1 | 5 | 19 | 0 | 89* | 1
C[C@@H]1CN([C@@H](C)CO)C(=O)c2cccc(NC(=O)Nc3ccccc3)c2O[C@@H]1CN(C)C(=O)Nc1ccc(F)cc1 | x | x | x | 1 | x
C[C@H]1CN([C@@H](C)CO)C(=O)c2cc(NS(C)(=O)=O)ccc2O[C@@H]1CN(C)C(=O)Nc1ccc2c(c1)OCO2 | x | x | x | 1 | x
CS(=O)(=O)c1ccccc1-c1nnc(NC(=O)Cc2ccccc2)o1 | 4 | -4 | 0 | 62* | 1
Cc1ccc(CNC(=O)c2oc3ccc(S(=O)(=O)N4CCOCC4)cc3c2C)cc1 | 3 | 51* | 0 | -4 | -1
Cc1ccc(C(C)C)c(OCc2ccc(C(=O)N/N=C/c3ccc(O)c(O)c3)cc2)c1 | -1 | 97* | 0 | -3 | -3
C[C@@H]1CN([C@H](C)CO)C(=O)c2cc(NC(=O)c3ccncc3)ccc2O[C@@H](C)CCCCO[C@H]1CN(C)S(=O)(=O)c1ccc(Cl)cc1 | x | x | x | 3 | x
COC(=O)C1=C(C)N(Cc2ccco2)C(=O)/C1=C\c1ccc([N+](=O)[O-])cc1 | -4 | -6 | 0 | -3 | 10
COc1ccc(-c2nnc(SCC(=O)N3CCCc4ccccc43)o2)cc1OC | 61* | 37 | 0 | -1 | -3

Assay outcomes as filed in PubChem.
